Results on 35 compounds are retold here after PubChem BioAssay AID1781 (National Center for Advancing Translational Sciences (NCATS), 2009).

Results filed as inconclusive are left out. The source made the active and inactive calls. Calls come from the whole dose curve; as a rule, active = well fitted curve in the direction sought with a large enough effect; inconclusive = small, poorly fitted or top-dose-only effect, or effect the other way, or another doubt; inactive = no such curve, though single readings can be large or run the other way.

Chain of Pyruvate kinase PKLR (Homo sapiens) (P30613 whole entry, looked up): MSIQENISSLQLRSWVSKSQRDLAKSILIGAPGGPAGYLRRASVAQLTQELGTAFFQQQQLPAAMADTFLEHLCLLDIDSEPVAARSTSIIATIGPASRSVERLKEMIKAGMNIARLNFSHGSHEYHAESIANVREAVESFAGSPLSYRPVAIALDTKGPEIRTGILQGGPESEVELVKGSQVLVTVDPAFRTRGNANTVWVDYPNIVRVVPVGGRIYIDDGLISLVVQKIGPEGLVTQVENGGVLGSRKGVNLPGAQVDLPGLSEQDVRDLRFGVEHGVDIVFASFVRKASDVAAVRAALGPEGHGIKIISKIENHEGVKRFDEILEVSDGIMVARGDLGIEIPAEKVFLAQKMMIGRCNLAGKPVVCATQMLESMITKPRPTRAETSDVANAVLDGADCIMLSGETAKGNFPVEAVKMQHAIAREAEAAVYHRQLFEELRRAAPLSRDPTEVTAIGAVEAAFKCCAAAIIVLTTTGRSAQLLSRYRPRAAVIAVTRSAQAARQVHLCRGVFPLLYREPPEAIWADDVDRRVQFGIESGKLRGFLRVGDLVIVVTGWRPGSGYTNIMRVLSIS

For this experiment, the target named is Pyruvate kinase PKLR (Homo sapiens) (UniProt P30613). Kind of experiment: Confirmation Concentration-Response Assay for Activators of Human Liver Pyruvate Kinase. As to conditions: purified hPK-L, Kinase-Glo ATP luminescence, 1 h; series mostly up to 57.5 µM. The source says:
Confirmatory assay NIH Chemical Genomics Center [NCGC] Matthew G. Vander Heiden, M.D., Ph.D. [Harvard Medical School, 77 Avenue Louis Pasteur, Boston, MA 02115] NCGC Assay Overview: Human pyruvate kinase liver (hPK-L) enzyme was supplied as a highly purified (>95% pure) preparation from Harvard Medical School and assayed for its ability to generate ATP from ADP using phosphoenolpyruvate (PEP) as a substrate. ATP generation was detected in a coupled reaction by luciferase-mediated luminescence, an ATP-dependent process. Pyruvate kinase substrates, PEP and ADP, were present in the assay at Km and approximately 10-fold below Km respectively. The enzyme was assayed at an intermediate level of activity to screen for both inhibitors and activators.
NCGC Assay Protocol Summary for L-isoform: Three uL of substrate mix (at r.t.) in assay buffer (50 mM Imidazole pH7.2, 50 mM KCl, 7 mM MgCl2, 0.01% Tween 20, 0.05% BSA) was dispensed into white solid bottom 1,536 well microtiter plates so that the final concentrations of substrates in the assay were 0.1 mM ADP and 0.5 mM PEP. 23 nL of compound were delivered by a pin tool and 1 uL of enzyme mix (final concentration of 0.1 nM) in assay buffer (4 degree Celsius) was added. Plates were incubated at room temperature for 1 hour. Two uL of detection mix (Kinase-Glo, Promega; at 4 degree Celsius protected from light) was added and luminescence read by a ViewLux (Perkin Elmer) at 1 second exposure/plate. Data were normalized to the uninhibited (row 31). Additionally, a no enzyme and 5-fold enzyme control was dispensed in row 32, split equally between the two conditions.
Turning to `Cc1cc2c(s1)c1cnn(Cc3c(F)cccc3F)c(=O)c1n2C`, the result was inactive.
As for `Cc1cc2c(s1)c1c(C)nn(Cc3ccccc3F)c(=O)c1n2C`, the entry is “inactive”; as for `CC(C)c1cc2c(s1)c1cnn(Cc3ccccc3F)c(=O)c1n2C`, “inactive”.
`Cn1c2ccsc2c2ncn(Cc3ccccc3F)c(=O)c21`: the outcome was inactive.
Next, `Cc1nc2ccc(S(=O)(=O)N3CCN(S(=O)(=O)c4c(F)cccc4F)CC3)cc2s1`: “inactive”; `CC1(C)CCc2cc(S(=O)(=O)N3CCN(S(=O)(=O)c4c(F)cccc4F)CC3)ccc2O1`: “inactive”; `Cc1cc2c(s1)c1cnn(Cc3ccc(S(C)(=O)=O)cc3)c(=O)c1n2C`: “inactive”.
As for `Cn1c2cc(CO)sc2c2cnn(Cc3ccccc3F)c(=O)c21`, the entry is “inactive”; as for `Cc1cc2c(s1)c1cnn(Cc3ccccc3F)c(=O)c1n2C(C)C`, “inactive”.
Next, `COc1cc(F)c(S(=O)(=O)N2CCN(S(=O)(=O)c3ccc4c(c3)OCCO4)CC2)c(F)c1`: “inactive”.
For the compound `CCCc1cc(F)c(S(=O)(=O)N2CCN(S(=O)(=O)c3ccc4c(c3)OCCO4)CC2)cc1F`, the outcome was inactive.
Next, `Cc1cc2c(s1)c1cnn(Cc3cccc(Cn4ncc5c6sc(C)cc6n(C)c5c4=O)c3F)c(=O)c1n2C`: “inactive”; `CCn1c2cc(C)sc2c2cnn(Cc3ccccc3F)c(=O)c21`: “inactive”.
As for `O=S(=O)(NC1CCN(S(=O)(=O)c2ccc3c(c2)OCCO3)C1)c1c(F)cccc1F` (stereo not given), the entry is “inactive”; as for `Cc1cc2c(s1)c1cnn(Cc3ccc(F)cc3F)c(=O)c1n2C`, “inactive”.
Next, `CCCCCn1ncc2c3sc(C)cc3n(C)c2c1=O`: “inactive”.
Consider `O=S(=O)(c1ccc2c(c1)OCCO2)N1CCN(S(=O)(=O)c2cccc[n+]2[O-])CC1`, for which the result was inactive.
Next, `CC(O)c1cc2c(s1)c1cnn(Cc3ccccc3F)c(=O)c1n2C` (stereo not given): “inactive”; `O=S(=O)(c1ccc2ccccc2c1)N1CCN(S(=O)(=O)c2c(F)cccc2F)CC1`: “inactive”; `Cn1c2cc(C=O)sc2c2cnn(Cc3ccccc3F)c(=O)c21`: “inactive”.
As for `Cn1c2ccsc2c2cnn(Cc3ccccc3F)c(=O)c21`, the entry is “inactive”; as for `Cn1c2cc(B(O)O)sc2c2cnn(Cc3ccccc3F)c(=O)c21`, “inactive”.
Next, `O=S(=O)(NC1CCC(NS(=O)(=O)c2c(F)cccc2F)CC1)c1ccc2c(c1)OCCO2` (stereo not given): “inactive”.
On to `O=S(=O)(NC1CCN(S(=O)(=O)c2ccc3c(c2)OCCO3)CC1)c1c(F)cccc1F`, for which the result was inactive.
Next, `Cn1c2cc([N+](=O)[O-])sc2c2cnn(Cc3ccccc3F)c(=O)c21`: “inactive”; `Cn1c2cc(C#N)sc2c2cnn(Cc3ccccc3F)c(=O)c21`: “inactive”.
For `O=C(CN1C(=O)N/C(=C\c2cccn2-c2cccc(C(=O)O)c2)C1=O)Nc1ccccc1F`, the call was inactive.
Next, `O=S(=O)(NCCNS(=O)(=O)c1c(F)cccc1F)c1ccc2c(c1)OCCO2`: “inactive”; `O=S(=O)(NCCCCCNS(=O)(=O)c1c(F)cccc1F)c1ccc2c(c1)OCCO2`: “inactive”.
As for `O=C(c1ccc2c(c1)OCCO2)N1CCN(S(=O)(=O)c2c(F)cccc2F)CC1`, the entry is “inactive”.
Next, `C[C@@H]1CN(S(=O)(=O)c2ccc3c(c2)OCCO3)CCN1S(=O)(=O)c1c(F)cccc1F`: “inactive”.
On to `Cc1cc2c(s1)c1cnn(Cc3ccc(C(C)C)cc3)c(=O)c1n2C`, for which the compound was called inactive.
As for `O=S(=O)(NC1CCN(S(=O)(=O)c2c(F)cccc2F)C1)c1ccc2c(c1)OCCO2` (stereo not given), the entry is “inactive”.
On to `CCc1cc2c(s1)c1cnn(Cc3ccccc3F)c(=O)c1n2C`, for which the outcome was inactive.
`Cc1cc2c(s1)c1cnn(Cc3c(F)c(F)cc(F)c3F)c(=O)c1n2C`: the compound was called inactive.
